In PubChem BioAssay:
“And” between values parts separate entries of the source, which are not always exact repeats. Equal entries are not always repeated. For some assays here: Measured potencies and affinities stand elsewhere. The source made the active and inactive calls. Rule as the data show it, unless noted: active = inhibition above about 80%; inactive = the rest.

How the values were obtained:
[1] = growth inhibition, single agent or in combination, cell-based, chromothripsis tumors, cisplatin or BGB combos (AID 1671449); conditions: LFS_MB_P medulloblastoma cells;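 also: cells exposed for 96 hours; 0% = vehicle DMSO and 100% = killing by high DMSO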
[2] = growth inhibition, single agent and combos, cell-based, chromothripsis tumors, cisplatin or BGB combos (AID 1671450); conditions: HDN33 neuroblastoma cells, stronger effect = higher value;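 also: cells exposed to compound for four days; 0% = vehicle DMSO and 100% = cell killing by high DMSO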
[3] = growth inhibition, single agents and combos, LFS_MB_1R, cell-based, cisplatin or BGB combos, synergistic combos for chromothripsis tumors (AID 1671452); conditions: LFS_MB_1R medulloblastoma cells, stronger effect = higher value;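 also: cells exposed for 96 hours before readout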
[4] = growth inhibition, single agents and combos, HTB85, cell-based, BGB or cisplatin IC20 combos, synergistic combos for chromothripsis tumors (AID 1671453); conditions: HTB85 osteosarcoma cells, drug combinations, stronger effect = higher value;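 also: cells exposed for 96 hours before readout; 0% = vehicle DMSO and 100% = high DMSO killing control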
[5] = growth inhibition, single agents and combos, CRL2098, cell-based, BGB or cisplatin IC20 combos, synergistic combos for chromothripsis tumors (AID 1671454); conditions: CRL2098 osteosarcoma cells, drug combinations, stronger effect = higher value;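 also: cells exposed for 96 h before readout; 0% = vehicle DMSO and 100% = killing by high DMSO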
[6] = growth inhibition, single agents and combos, HD-MB03, cell-based, BGB or cisplatin IC20 combos, synergistic combos for chromothripsis tumors (AID 1671455; in the data active = inhibition above about 83%;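 also: 0% = vehicle DMSO and 100% = high DMSO as cytotoxic control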); conditions: HD-MB03 medulloblastoma cells, stronger effect = higher value
[7] = growth inhibition, single agents and combos, UWB1.289, cell-based, BGB or cisplatin combos, synergistic combos for chromothripsis tumors (AID 1671456); conditions: UWB1.289 ovarian carcinoma cells, stronger effect = higher value;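 also: cells exposed to compound for four days; 0% = vehicle DMSO and 100% = killing by high DMSO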
[8] = growth inhibition, single agents and combos, LFS_MB_2R, cell-based, cisplatin combos, synergistic combos for chromothripsis tumors (AID 1671457); conditions: LFS_MB_2R medulloblastoma cells, stronger effect = higher value;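 also: cells exposed to compound for four days before readout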
[9] = growth inhibition, MDA-MB-436, cell-based, BGB or cisplatin combos, synergistic combos for chromothripsis tumors (AID 1671458; call rule not given here;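 also: cells exposed for 96 hours; 0% = vehicle DMSO and 100% = killing by high DMSO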); conditions: MDA-MB-436 breast carcinoma growth inhibition, drug combinations, stronger effect = higher value
[10] = UWB1.289_BRCA1 ovarian cancer growth, cell-based, BGB or cisplatin combinations (AID 1671459); conditions: UWB1.289 BRCA1 ovarian carcinoma, drug combinations, stronger effect = higher value
[11] = drug combination toxicity in non-malignant astrocytes – cell-based, BGB or cisplatin IC20 combos, cytotoxicity control for chromothriptic childhood tumor combination screen (AID 1671460); conditions: Human astrocytes, viability inhibition, drug combinations, at 0.5 µM, stronger effect = higher value;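 also: cells exposed to compounds for 96 hours before viability readout; 0% = vehicle and 100% = killing control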
[12] = BT084 cell growth, single and combined drugs, ICGC_MB145, cisplatin and BGB IC40 combos (AID 1671461); conditions: BT084 medulloblastoma cells, drug combinations, stronger effect = higher value;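 also: cells exposed to drugs for 96 hours; 0% = vehicle DMSO and 100% = high DMSO full killing control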
[13] = RCMB18 cell growth, single agent and combined, cisplatin and BGB IC40 combos (AID 1671462); conditions: RCMB18 medulloblastoma cells, stronger effect = higher value;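 also: cells exposed to compound for four days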
[14] = CRL1545 cell growth, single agent and combined, cisplatin and BGB IC20 combos (AID 1671464); conditions: CRL1545 osteosarcoma cells, stronger effect = higher value;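 also: cells exposed to compound for 96 hours before readout; 0% = vehicle DMSO and 100% = high DMSO killing control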
[15] = compounds altering viability of human ES cells (AID 493140; call rule not given here;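 also: cells exposed to compounds for four days before counting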); conditions: human embryonic stem cell survival screen; stronger effect = higher value
[16] = blockers of polyQ-driven CASP3 activation – cell-based (AID 1583); conditions: polyglutamine-induced caspase-3 activation, cell assay; stronger effect = higher value;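 tested at 10 µM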
[17] = yeast 75Q aggregation reduction – 75Q-TubU reporter (AID 1593); conditions: Yeast 75Q polyglutamine aggregation reporter
[18] = restoration of touch response, mutant HTT neurons – whole organism, C. elegans mechanosensory neurons, N-terminal huntingtin (AID 1599); conditions: C. elegans polyQ-huntingtin mechanosensory neurons, stronger effect = higher value
[19] = blockers of cytochrome c efflux from mitochondria – biochemical, purified mitochondria (AID 1603); conditions: stronger effect = lower value;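 also: mouse liver mitochondria challenged with calcium chloride; signal normalized to the plate average as 100%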
[20] = polyglutamine aggregate formation blockers (AID 1604); conditions: polyglutamine-induced protein aggregation inhibition assay; stronger effect = higher value; tested at 2.5 µM
[21] = measured here: combination with BGB IC40, at 0.05 µM
[22] = measured here: with BGB IC20 combination, at 0.5 µM
[23] = measured here: with cisplatin IC20 combination, at 0.5 µM
[24] = measured here: combination with cisplatin, at 0.5 µM
[25] = measured here: combination with cisplatin, at 5 µM

## O=c1[nH]c(=O)n(C2CCCO2)cc1F (configuration not stated)
[1]; at 0.5 µM, stronger effect = higher value
  inhibition: -23.3% (inactive) and -7.12% (inactive)
[1]; measured here: combination with BGB IC20, at 0.005 µM
  inhibition: 1.7% and -19.8%
[1]; measured here: combination with BGB IC40, at 0.005 µM
  inhibition: 22.1% and -46.3%
[1]; [21]
  inhibition: 39.2% and -46.2%
[1]; measured here: combination with cisplatin, at 0.5 µM, stronger effect = higher value
  inhibition: -44.2% and 1.28%
[1]; measured here: combination with cisplatin, at 5 µM, stronger effect = higher value
  inhibition: -1.4% and -18.1%
[2]; BGB combo, at 5 µM
  inhibition: 12.1% and -46.5%
[2]; at 0.5 µM
  inhibition: 9.66% (inactive) and -23% (inactive)
[2]; cisplatin combo, at 5 µM
  inhibition: 10.3% and -19.4%
[2]; [22]
  inhibition: 23.6% and -35.7%
[2]; [23]
  inhibition: 2.46% and -11.5%
[2]; single agent, at 5 µM
  inhibition: -7.16% and -34.9%
[3]; at 0.5 µM
  inhibition: -5.43% (inactive) and -39.4% (inactive)
[3]; [21]
  inhibition: 2.48% and -16.7%
[3]; [24]
  inhibition: -8.32% and -55.8%
[3]; [25]
  inhibition: -0.329% and -28.6%
[4]; at 0.5 µM
  inhibition: 2.38% (inactive) and -13.2% (inactive)
[4]; measured here: with BGB IC20, at 0.5 µM
  inhibition: -7.69% and 6.31%
[4]; measured here: with BGB IC20, at 5 µM
  inhibition: -1.29% and -14.6%
[4]; measured here: with cisplatin IC20, at 0.5 µM
  inhibition: -5.89% and -34.8%
[4]; measured here: with cisplatin IC20, at 5 µM
  inhibition: 2.69% and -26.3%
[4]; single agent, at 5 µM
  inhibition: 15.1% and -15%
[5]; at 0.5 µM
  inhibition: 3.75% (inactive) and -63.9% (inactive)
[5]; measured here: combination with BGB at IC20, at 0.5 µM
  inhibition: 7.31% and -58.1%
[5]; measured here: combination with cisplatin at IC20, at 0.5 µM
  inhibition: 18.7% and -78.1%
[6]; at 0.5 µM
  inhibition: 1.31% (inactive) and -8.99% (inactive)
[6]; measured here: combo with BGB at IC20, at 0.5 µM
  inhibition: -4.63% and -10.8%
[6]; measured here: combo with cisplatin at IC20, at 0.5 µM
  inhibition: 6.01% and -7.71%
[7]; at 0.5 µM
  inhibition: 3.3% (inactive) and -11.4% (inactive)
[7]; measured here: inhibition with BGB combination, at 0.05 µM
  inhibition: 7.79% and -33%
[7]; measured here: inhibition with cisplatin combination, at 0.05 µM
  inhibition: 4.79% and -22.4%
[8]; at 0.5 µM
  inhibition: -0.54% (inactive) and -25.9% (inactive)
[8]; [24]
  inhibition: 8.78% and -21.2%
[8]; [25]
  inhibition: 11.8% and -36.1%
[9]; at 0.5 µM
  inhibition: -0.47% (inactive) and -23.2% (inactive)
[9]; measured here: BGB combination, at 0.5 µM
  inhibition: -3.41% and -22.4%
[9]; measured here: BGB combination, at 5 µM
  inhibition: -17.4% and -31.2%
[9]; measured here: cisplatin combination, at 0.5 µM
  inhibition: 0.87% and -34.6%
[9]; measured here: cisplatin combination, at 5 µM
  inhibition: -5.11% and -24.1%
[10]; BGB combination, concentration series, at 5 µM
  inhibition: 6.02% and -15.3%
[10]; at 0.5 µM
  inhibition: 3.23% (inactive) and -25.5% (inactive)
[10]; cisplatin combination, concentration series, at 5 µM
  inhibition: 12% and 0.169%
[11]
  inhibition: 4.65% (inactive) and -9.75% (inactive)
[11]; measured here: combo with BGB IC20
  inhibition: 0.017% and -11.8%
[11]; measured here: combo with cisplatin IC20
  inhibition: 11% and -8.67%
[12]; at 0.5 µM
  inhibition: 11.3% (inactive) and -10.3% (inactive)
[12]; cisplatin combination, at 0.5 µM
  inhibition: -7.35% and -15%
[12]; cisplatin combination, at 5 µM
  inhibition: -13.3% and -155%
[12]; measured here: BGB IC40 combination 0.05 uM, at 0.05 µM
  inhibition: 5.6% and -35.5%
[12]; single agent, at 5 µM
  inhibition: 10.4% and -13.1%
[13]; at 0.5 µM
  inhibition: 1.7% (inactive) and -8.58% (inactive)
[13]; cisplatin combo, at 5 µM
  inhibition: 12.7% and -18.4%
[13]; measured here: BGB IC40 combination, at 0.05 µM
  inhibition: -6.79% and -15.3%
[13]; [24]
  inhibition: 2.62% and -23%
[13]; single agent, at 5 µM
  inhibition: -0.936% and -12.4%
[14]; at 0.5 µM
  inhibition: -31.3% (inactive) and -16.2% (inactive)
[14]; [22]
  inhibition: -54.2% and -32.2%
[14]; [23]
  inhibition: -19.9% and -9.92%
[14]; single agent, at 0.05 µM
  inhibition: 6.98% and -30.8%
[14]; single agent, at 5 µM
  inhibition: -17.9% and -2.7%

## O=C(c1ccc(OCCN2CCCCC2)cc1)c1c(-c2ccc(O)cc2)sc2cc(O)ccc12
[15]
  survival: 4.58 (inactive)

## Cc1cnc(C(=O)NCCc2ccc(S(=O)(=O)NC(=O)NC3CCCCC3)cc2)cn1
[15]
  survival: 31.5 (inactive)

## CC(C)NCC(O)c1ccc(NS(C)(=O)=O)cc1 (configuration not stated)
[15]
  survival: 2.17 (inactive)

## CC[C@H]1OC(=O)[C@H](C)[C@@H](O[C@H]2C[C@@](C)(OC)[C@@H](O)[C@H](C)O2)[C@H](C)[C@@H](O[C@@H]2O[C@H](C)C[C@H](N(C)C)[C@H]2O)[C@](C)(O)C[C@@H](C)CN(C)[C@H](C)[C@@H](O)[C@]1(C)O
[16]
  inhibition: 6.36%
[17]
  score: 1.1
[18]
  rescue above control: 0.7
[19]
  cytochrome c release ratio: 1.04
[20]
  inhibition of aggregation: 65.2%

## CCOC(=O)c1ccc(OC(=O)CCCCCN=C(N)N)cc1
[15]
  survival: 18.2 (inactive)

## CC(Cc1ccc(O)c(O)c1)(NN)C(=O)O (configuration not stated)
[16]
  inhibition: 4.01%
[17]
  score: 1.18
[18]
  rescue above control: -6.05
[19]
  cytochrome c release ratio: 0.84
[20]
  inhibition of aggregation: 15.6%

## Cc1c(C(=O)NN2CCCCC2)nn(-c2ccc(Cl)cc2Cl)c1-c1ccc(I)cc1
[15]
  survival: 93 (inactive)

## CCN(CC)CC#CCOC(=O)C(O)(c1ccccc1)C1CCCCC1 (configuration not stated)
[15]
  survival: 12.5 (inactive)

## COc1nc(C)nc(Cl)c1NC1=NCCN1
[15]
  survival: 21 (inactive)
